Only some compounds are listed: those with a hit (about 3.3% of all), similar ones and a draw of the others.
UBC13 polyUb: blocks human UBC13 polyubiquitin chain formation. inhibition, % at 20 µM. TR-FRET. P61088. 0.47% of 330,000 active; in the data active means inhibition above about 45%, passing the limit was not always enough; inconclusive means no clear call, values can overlap the other calls
UBC9 SUMO inh: SUMOylation inhibition | P63279 | HTRF SUMOylation assay, SAE1/SAE2 + UBC9, in vitro | inhibition, % at 35 µM | 0.36% of 290,000 active; in the data active means inhibition above about 50%, passing the limit was not always enough; inconclusive means no clear call, values can overlap the other calls
HGIII-sPLA2 inh: Blocks human group III sPLA2 activity. 0.56% of 370,000 active. Q9NZ20. inhibition, % at 12.2 µM. QFRET BODIPY PC-A2 liposome hydrolysis, fluorescence;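 active means inhibition above mean plus 3 SD of compounds lying within the high and low control bounds, cut at about 19% in these data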
Target sequence (Q9NZ20 whole entry, looked up): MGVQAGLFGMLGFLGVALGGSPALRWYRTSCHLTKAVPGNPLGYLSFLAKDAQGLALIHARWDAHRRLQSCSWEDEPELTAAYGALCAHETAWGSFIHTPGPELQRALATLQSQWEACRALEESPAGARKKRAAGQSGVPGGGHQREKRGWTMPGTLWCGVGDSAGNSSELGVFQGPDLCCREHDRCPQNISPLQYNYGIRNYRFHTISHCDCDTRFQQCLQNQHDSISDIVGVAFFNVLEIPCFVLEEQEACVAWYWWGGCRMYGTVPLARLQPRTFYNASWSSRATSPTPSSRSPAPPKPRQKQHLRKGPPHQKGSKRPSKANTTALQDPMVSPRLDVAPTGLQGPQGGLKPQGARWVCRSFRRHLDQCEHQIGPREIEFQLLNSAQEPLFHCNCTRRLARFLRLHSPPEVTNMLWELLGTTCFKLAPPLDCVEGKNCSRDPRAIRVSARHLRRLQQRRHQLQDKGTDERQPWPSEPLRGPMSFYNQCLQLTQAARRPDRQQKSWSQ
GRIN3A LBD mod: NR3A (human) ligand-binding domain modulation; NR3A LBD differential scanning fluorimetry, Tm shift; 0% = protein alone, 100% = glycine-bound protein; Tm shift relative to glycine control, % at 25 µM; 2.5% of 340,000 active;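 active means melting temperature shift of at least 10% of the positive control shift, at one fixed dose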
Hits are given with their value; – = inactive; ? = inconclusive; · = not tested or not shown.

SMILES | UBC13 polyUb | UBC9 SUMO inh | HGIII-sPLA2 inh | GRIN3A LBD mod
O=C1C(=O)c2ccc(-c3ccccc3)cc2-c2ccccc21 | – | 97 | – | –
CN(CC(=O)Nc1ccc(Cl)c(C(F)(F)F)c1)C(=O)c1cc(-c2ccncc2)nc2ccccc12 | – | · | – | 21
Cc1cc(C)cc(NC(=O)Cn2nnc(C(=O)NCc3ccccc3Cl)c2N)c1 | – | – | – | –
O/C(=C\c1ccc2ccccc2n1)c1ccc(O)cc1O | – | – | – | 34.8
Cc1ccc(C2CCC3(CCC(=O)N3CCOC(=O)Nc3ccc(Br)cc3)CC2)cc1 (configuration not stated) | · | · | – | ·
COc1ccc(Cl)cc1NC(=O)c1cc(C2CC2)on1 | · | · | – | ·
O=C(CSc1nnc(COc2ccc(Cl)cc2)n1Cc1ccco1)Nc1ccc(OCc2ccccc2)cc1 | · | · | – | ·
O=C(CNc1ccccc1)N/N=C/c1c(O)ccc2ccccc12 | – | – | – | 20
c1ccc(C[C@H]2CNCCN2CC2CCCCC2)cc1 | – | · | – | –
Cc1cc(NC(=O)c2ccc([N+](=O)[O-])cc2)no1 | – | – | – | –
CC(C)[C@@H](CO)N(C)S(=O)(=O)c1ccccc1Br | · | · | – | 11
CC(COc1ccccc1C#N)CN1CCC(C(O)(c2ccccc2)c2ccccc2)CC1 (configuration not stated) | · | · | – | ·
CCCCCCCCNC(=O)C1CSCCS(=O)(=O)N1Cc1ccc(F)cc1 (configuration not stated) | · | · | – | ·
C(=C\c1ccc2ccccc2n1)/c1ccccc1 | – | – | – | –
O=C(Cc1nc2ccccc2s1)c1ccc(O)cc1O | – | – | · | ·
COc1ccc(C2CC(c3ccccc3)=NN2c2ccc(N)cc2)cc1 (configuration not stated) | – | – | – | –
COc1ccc(OC)c(C(=O)c2ccccc2)c1 | – | – | – | ·
C=CCn1c(Cc2cccs2)nnc1SCC(=O)Nc1ccc2c(c1)OCO2 | · | · | – | ·
CC(=O)N1C=CN(C(C)=O)C(c2cn(C)c3ccccc23)C1c1cn(C)c2ccccc12 (configuration not stated) | – | – | – | 14
O=C1CC(SC2=NCCS2)C(=O)N1c1ccc(Br)cc1 (configuration not stated) | – | – | – | –
CCOc1cc(/C=N/NC(=O)c2nnn(-c3nonc3N)c2C)ccc1OCc1cccc(F)c1 | – | · | – | 26.0
CCn1c(SCC(=O)Nc2nc(-c3ccc(C)cc3)cs2)nnc1-c1ccccc1 | – | – | – | –
O=C(CSc1nnc(-c2cccs2)n1-c1ccccc1)N1CCCC1 | – | – | – | 11
Cc1ccccc1C(=O)NC1CCCCN(C(C)C)C1=O (configuration not stated) | · | · | – | ·
COC(=O)[C@H](C(C)C)N(CCCc1cn(CC2CCCCC2)nn1)S(=O)(=O)c1ccc(F)cc1Br | · | · | – | ·
SMILES | UBC13 polyUb | UBC9 SUMO inh | HGIII-sPLA2 inh | GRIN3A LBD mod
COc1ccc(NC(=O)c2cc(-c3cc(C)c(C)cc3O)n[nH]2)c(OC)c1 | – | – | – | 42.0
Oc1ccc(/C=N/N(c2ccccc2)c2ccccc2)cc1O | – | – | – | –
C(=Cc1c[nH]c2ccccc12)c1ccc2ccccc2n1 | · | · | – | 21.8
CCN(CC)CCCN=C1N[C@@H](c2cccc(F)c2)C(C(=O)OC)=C(C)N1Cc1ccccc1 | – | · | – | –
CCCCn1c(N)c(N(CC(C)C)C(=O)c2cc(=O)[nH]c3ccccc23)c(=O)[nH]c1=O | – | · | – | –
CCOc1ccc(-n2c(SCC(=O)Nc3ccc(Oc4ccccc4)cc3)nnc2-c2ccncc2)cc1 | · | · | – | ·
Cc1ccccc1NCC(=O)N/N=C/c1ccc([N+](=O)[O-])cc1 | – | – | – | –
Cn1c(SCC(=O)c2ccc3c(c2)Cc2ccccc2-3)nnc1-c1ccccc1 | – | – | – | –
Oc1cccc(-c2nc3c4c(ncn3n2)-c2ccccc2CC42CCCC2)c1 | – | – | – | 37
Cc1ccc(C(=O)n2ccc3ccc(-c4ccc5ccn(Cc6ccc(C#N)cc6)c5c4)cc32)cc1 | · | · | – | ·
C[C@H]1[C@@H](c2ccccc2)Oc2ccc(Cl)cc2S(=O)(=O)N1Cc1ccc(Cl)cc1 | · | · | – | ·
COc1ccc(CN2CCC(n3nccc3NC(=O)C3CC3)CC2)cc1O | – | – | – | 14
CC(=O)Nc1ccc(S(=O)(=O)N(C)CCOCc2ccccc2)cc1 | – | – | – | 16
CN1C(=O)/C(=C/c2cc(N=Nc3ccccc3)ccc2O)SC1=S | – | – | – | 372
CCCCCC[C@@H](CCCc1ccccc1OC)CN(CCCC)S(C)(=O)=O | · | · | – | ·
COc1ccc(C2CC(c3ccc(Cl)cc3)=NN2c2ccc(S(N)(=O)=O)cc2)cc1 (configuration not stated) | · | · | – | 36.8
Cc1cc(Nc2cccc(Cl)c2)nc(-c2ccccc2O)n1 | – | – | – | 36.6
O=C(N/N=C/c1c[nH]c2ccccc12)c1cc(-c2ccccc2)n[nH]1 | – | – | – | 30.9
COc1cc(NC(=O)c2cc(C3CC3)on2)c(OC)cc1Cl | – | – | – | 14
COc1cccc(NC(=O)CSc2nc3c([nH]c4ccccc43)c(=O)n2C)c1 | – | – | – | 37.9
Cc1ccnc(NC(=S)N2CCC(Nc3cccc(C(F)(F)F)c3)CC2)c1 | · | · | – | ·
Cc1ccc(-c2ccc(/C=N/NC(=O)c3ccccc3O)o2)cc1 | – | – | · | ·
CCCCCCC#Cc1cncc(C(=O)NNC(=O)Nc2cc(Cl)cc(Cl)c2)c1 | – | 62.4 | – | 15.9
O=C(/C=C/c1c[nH]c2ccccc12)c1ccccc1 | – | – | – | 23.8
C#CCOCCOCCOCCNc1nc(N2CCN(C(=O)[C@H](CCCN=C(N)N)n3cc(C(N)[C@@H](C)CC)nn3)CC2)nc(N2CCN(C(=O)[C@H](CCC(=O)O)n3cc([C@@H](N)CC(N)=O)nn3)CC2)n1 (some centres not stated) | – | · | – | –
SMILES | UBC13 polyUb | UBC9 SUMO inh | HGIII-sPLA2 inh | GRIN3A LBD mod
COc1ccc(-c2cc(-c3cc(OC)ccc3O)[nH]n2)cc1 | – | – | – | –
O=C(N/N=C/c1cccs1)c1cc(-c2ccc3ccccc3c2)n[nH]1 | – | – | – | 13.2
Cc1cccc(NC(=O)c2nc[nH]c2C(=O)NCCCNC(=O)c2[nH]cnc2C(=O)Nc2cccc(C)c2)c1 | – | · | – | 12
CCOC(=O)N1CCN(C(=O)C[C@H]2C[C@@]3(C(=O)OC)C(=C[C@H](COCc4ccccc4)O[C@@H]3C)N(Cc3cccc4ccccc34)C2=O)CC1 | · | · | – | ·
COc1ccc(OC(=O)CCc2c[nH]c3ccccc23)cc1 | – | – | – | –
COc1ccc(N/C=C/C(=O)c2ccc(C)cc2)c([N+](=O)[O-])c1 | – | · | – | 20
COc1ccc(C(=O)c2c(N)sc3c2CCN(C(=O)OC(C)(C)C)C3)cc1 | – | – | – | 13
CCOC(=O)[C@]12CCCC=C1N(Cc1ccc(OC)cc1)C(=O)[C@@H]2CC(=O)N1CCCCC1 | · | · | – | ·
Cc1nc(C)c(C(=O)N/N=C/c2c[nH]c3ccccc23)s1 | – | – | · | –
Oc1ccc(C[C@@H]2CNCCN2CCc2cccc3ccccc23)cc1 | – | · | – | –
O=S(=O)(Nc1cc(Sc2cccc3cccnc23)c(O)c2ccccc12)c1ccc(F)cc1 | · | 67 | – | –

Screens: PubChem, several laboratories
